# Screening data as filed in PubChem.
# DT40 TDP1 CPT – qHTS for Inhibitors of human tyrosyl-DNA phosphodiesterase 1 (TDP1): qHTS in cells in presence of CPT. 420,000 tested, 12% active. AID 686979, 2013. Potency, µM (top dose mostly 46.2 µM), for inactives: at the top dose activity change, negative = growth inhibition, most hits filed as inhibitors. chicken DT40 Tdp1-/-;hTDP1 cells + 20 nM CPT, ATP luminescence, 48 h; further: potency means the concentration at half of the fitted maximal effect; nearly all actives have a fitted effect of over 55% in size
#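 Chicken DT40 Tdp1-/- cells complemented with human TDP1, 400 cells/well, exposed to compounds plus 20 nM camptothecin for at least 48 h at 37 C; viability read as ATP content by CellTiter-Glo luminescence.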
# HT1080-NT tox – qHTS for induction of synthetic lethality in tumor cells producing 2HG: qHTS for the HT-1080-NT fibrosarcoma cell line; HT-1080-NT fibrosarcoma viability, CellTiter-Glo ATP luminescence, 48 h; Potency, µM (series often up to 46.1 µM), inactives show top-dose activity, negative = less viability, most hits filed as cytotoxic; 360,000 tested, 1.6% active;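 further: NT is the 2HG producing partner of a matched IDH1 knockdown line; potency means the concentration at half of the fitted maximal effect; 0% = DMSO-treated cells and -100% = media-only wells without cells; nearly all actives have a fitted effect of over 55% in size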
#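 HT-1080-NT; 750 cells/well; 5% FBS RPMI; 48 h compound, 37 degrees C; CellTiter-Glo luminescence; curve fitting and curve-class assignment.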
# IL1B secr inh – qHTS for Inhibitors of Inflammasome Signaling: IL-1-beta AlphaLISA Primary Screen; activity change, % at 57.5 µM; THP-1 LPS/ATP IL-1B secretion, AlphaLISA, 16 h; hits give low values; 360,000 tested, 4.7% active; in the data active means activity change below about -50%; inconclusive means mostly about -30% to -49%
#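 THP-1 cells pretreated 1 hr with compounds (up to 57.5 uM final), then stimulated with LPS (250 ng/mL final) plus ATP (1.25 mM final); secreted IL-1B measured by AlphaLISA after 16 hr, decreased signal indicating inhibition.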
# ALOX12 inh – Primary qHTS assay for inhibitors of human arachidonate 12S-lipoxygenase (ALOX12): Round 2 | 580,000 tested, 1.1% active | purified 12hLO, xylenol orange hydroperoxide absorbance | Potency, µM (doses to about 108 µM), without a hit: at the top dose activity change, negative = inhibition, actives largely listed as inhibitors; further: potency means the concentration at half of the fitted maximal effect
# Target sequence (P18054 whole entry, looked up): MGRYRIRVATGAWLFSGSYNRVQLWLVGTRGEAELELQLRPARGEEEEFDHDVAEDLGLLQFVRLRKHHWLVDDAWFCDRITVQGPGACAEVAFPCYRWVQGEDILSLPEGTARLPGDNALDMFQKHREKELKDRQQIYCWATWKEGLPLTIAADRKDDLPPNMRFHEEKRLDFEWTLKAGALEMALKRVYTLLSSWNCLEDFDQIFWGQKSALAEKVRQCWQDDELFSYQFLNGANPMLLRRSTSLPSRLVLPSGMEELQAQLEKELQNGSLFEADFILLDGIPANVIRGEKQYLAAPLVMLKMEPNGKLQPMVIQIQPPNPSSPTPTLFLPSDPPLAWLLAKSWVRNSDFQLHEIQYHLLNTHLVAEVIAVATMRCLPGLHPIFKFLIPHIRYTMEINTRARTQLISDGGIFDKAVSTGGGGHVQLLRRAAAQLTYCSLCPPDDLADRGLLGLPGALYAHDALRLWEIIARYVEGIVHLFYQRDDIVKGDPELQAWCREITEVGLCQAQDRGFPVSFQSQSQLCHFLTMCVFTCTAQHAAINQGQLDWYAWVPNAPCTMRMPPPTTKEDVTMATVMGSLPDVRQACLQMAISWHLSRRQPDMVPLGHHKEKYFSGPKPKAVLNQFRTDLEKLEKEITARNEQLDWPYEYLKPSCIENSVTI
#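 Hydroperoxide product was detected by ferrous iron/xylenol orange as the 573 to 405 nm absorbance ratio. Arachidonic acid at 40 uM (final) was turned over for 30 min at room temperature by 150 nM human 12hLO, pH 7.0 Hepes buffer, after 15 min compound preincubation.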
# HT1080 IDH1KD tx – qHTS for induction of synthetic lethality in tumor cells producing 2HG: qHTS for the HT-1080-IDH1KD cell line. HT-1080 IDH1 knockdown viability, ATP luminescence, 48 h. Potency, µM (titrated, usually from 46.1 µM), for the others: at the top dose activity, negative = toxicity, usual class: cytotoxic. 360,000 tested, 2% active;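 further: potency means the concentration at half of the fitted maximal effect; 0% = DMSO wells and -100% = cell-free medium wells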
#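 HT-1080-IDH1KD cells (IDH1 knocked down), 750/well in RPMI with 5% FBS, treated with compound 48 h at 37 degrees C. Viability by CellTiter-Glo luminescence, normalised to DMSO and no-cell wells; concentration-response curves classed.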
# DT40 TDP1 no CPT – qHTS for Inhibitors of human tyrosyl-DNA phosphodiesterase 1 (TDP1): qHTS in cells in absence of CPT; DT40 Tdp1-/- hTDP1 cells, no CPT, ATP luminescence, 48 h; Potency, µM (series often up to 46.2 µM), for the others: top-dose activity change, negative = growth inhibition, usual class: inhibitors; 420,000 tested, 15% active; further: potency means the concentration at half of the fitted maximal effect; nearly all actives have a fitted effect of over 55% in size
#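 No-CPT arm: Tdp1-/-;hTDP1 DT40 cells (400/well) plus compounds, incubated ≥48 hr at 37 °C. Readout CellTiter-Glo luminescence.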
# Active calls of the source: *; ? = inconclusive; . = no result shown; ! = not confirmed by another sample; [ ] = another dose, or the depositor's remark. Shown is part of a subset that was picked to be rich in hits. Unless noted, the call rests on the fitted dose curve; in most records, active means well fitted curve in the direction sought with a large enough effect; inconclusive means small, poorly fitted or top-dose-only effect, or another doubt; inactive means no such curve, though single readings can be large; an effect the other way counts as inactive or inconclusive. Unless noted, on the % scale 0 is the no-effect control and ±100 the full control effect.
SMILES,DT40 TDP1 CPT,HT1080-NT tox,IL1B secr inh,ALOX12 inh,HT1080 IDH1KD tx,DT40 TDP1 no CPT
COc1ccc(S(=O)(=O)Nc2ccc3c(c2)n(C)c(=O)n3C)cc1OC,0%,-30%,?,-2%,-9%,?
Cc1ccc(CNC(=O)C(=O)NCC2OCCN2S(=O)(=O)c2ccc(Cl)cc2)cc1 (configuration not stated),?,-11%,1,455%,-26%,?
CS(=O)(=O)c1ccc(NC(=O)c2ccccc2-c2ccc(C(F)(F)F)cc2)cc1,.,.,.,8%,.,.
O=C(NC1CCCC1)N1CCC2(C1)C(=O)N(CCc1ccccc1)c1ccccc12 (configuration not stated),.,.,.,-1%,.,.
COc1ccc(C2C(C#N)=C3NC(=O)c4c(sc5c4CCCCC5)N3C3=C2C(=O)CC(C)(C)C3)cc1 (configuration not stated),16µM*,?,-24,-10%,?,23µM*
Cc1c(-c2ccccc2)nc(-c2ccccc2)[nH]c1=O,-12%,10%,0,?,12%,-16%
CC(C)(CNC(=O)C1CCCCC1)CNC(=O)C1CCCCC1,.,.,.,2%,.,.
O=C(NCCN1CCCC1)c1ccc(Cn2c(=S)[nH]c3cc4c(cc3c2=O)OCO4)cc1,-29%,0%,16,?,5%,23µM*
CC(=O)Nc1nc(-c2ccc3c(c2)CC(C)N3C(=O)C2CC2)c(C)s1 (configuration not stated),1.2µM*,?,-12,3%,-26%,2.1µM*
Cc1ccc(/C([O-])=C(/C(=S)Nc2ccc(SC(F)F)cc2)[n+]2ccccc2)cc1[N+](=O)[O-],?,0%,0,?,3%,12µM*
COC(=O)[C@H](C(C)C)N(Cc1ccccc1)S(=O)(=O)CCN1CCCC1,?,-3%,-6,-8%,-6%,?
Cc1cc(C)cc(NC(=O)NCCn2nnc3cc(S(=O)(=O)N(C)C)ccc32)c1,?,.,.,?,.,-22%
CS(=O)(=O)c1ccc2nc(NC(=O)c3cc([N+](=O)[O-])cc([N+](=O)[O-])c3)sc2c1,?,-1%,10,0%,2%,?
CCCN1C(=O)C2(c3ccccc31)c1c(oc3ccc(F)cc3c1=O)C(=O)N2CCCOC(C)C (configuration not stated),21µM*,.,.,-23%,.,?
CCCn1c2ccccc2c2cnn(CC(=O)NCc3ccccc3Cl)c(=O)c21,?,.,.,-22%,.,?
Cc1cc(C)nc(SC2CC(=O)N(c3ccc(Cl)cc3)C2=O)n1 (configuration not stated),?,6%,15,-1%,1%,21µM*
Cc1cccc(CN2C[C@@H](F)[C@@H](OCc3nc4ccccc4[nH]3)C2)n1,.,.,.,93%[176 µM],.,.
CCCOc1ccc(CNC(=O)CCCN2C(=O)CSc3c2c(C)nn3-c2ccccc2)cc1,21µM*,.,.,?,.,?
CC1(C)Cc2nc3sc4c(=O)[nH]cnc4c3cc2CS1,?,-2%,?,0%,0%,?
CC(C)c1ccc(S(=O)(=O)N2CCN(CC(=O)NC(C)c3cccs3)CC2)cc1 (configuration not stated),.,.,.,-78%,.,.
Cc1cccc(OCC(=O)Nc2ccc(N3CCN(C(=O)c4ccccc4)CC3)cc2)c1,?,2%,-68*,-18%,5%,15µM*
COc1ccc(-c2coc3cc(OC(=O)c4ccccc4)ccc3c2=O)cc1OC,.,.,.,-12%,.,.
CCOc1ccc(NC(=O)CN(C)C(=O)c2cn(-c3ccccc3)nc2-c2cccs2)cc1OCC,18µM*,-5%,0,10%,-24%,?
Cc1nc(Nc2ccc(O)cc2)c2c3c(sc2n1)CCCC3,?,?,14,?,-24%,?
Cc1ccccc1-c1nc(CN(Cc2c(C)nn(C)c2C)C2CC2)c(C)o1,?,-4%,-76*,4%,-12%,23µM*
SMILES,DT40 TDP1 CPT,HT1080-NT tox,IL1B secr inh,ALOX12 inh,HT1080 IDH1KD tx,DT40 TDP1 no CPT
CC(C)CCn1c(=O)c2sccc2n2c(CCCC(=O)NC(C)c3ccccc3)nnc12 (configuration not stated),-5%,.,.,-17%,.,?
O=c1cc(O)n(-c2ccccc2)c(=S)[nH]1,21µM*,4%,11,?,11%,?
CCc1ccc2[nH]c3nc(SCCN4CCOCC4)nnc3c2c1,?,11%,11,-2%,-7%,23µM*
O=C1NC(Cc2ccc(O)cc2)c2nc3ccc(Cl)cc3c(=O)n2-c2cc3ccccc3cc21 (configuration not stated),6.5µM*,15µM*,20,-88%,?,5.2µM*
Cc1cccc(N(Cc2ccccc2)C(=O)c2ccc(S(C)(=O)=O)cc2)c1,16µM*,0%,0,?,0%,?
O=C(NC(c1ccccc1)C(Cl)Cl)c1ccccc1 (configuration not stated),-11%,8%,8,1%,5%,-8%
CC(C)n1cnnc1CC1CCN(C(=O)C2(c3ccccc3)CC2)C1 (configuration not stated),.,.,.,40%,.,.
CCN(CC)CCCN(C(=O)c1ccc(OC)cc1)c1nc(-c2ccc(OC)cc2)cs1,?,23µM*,.,?,15µM*,?
Cc1c(C(=O)Nc2ccc(-n3c(C)nc4ccccc4c3=O)cc2)cccc1[N+](=O)[O-],13µM*,.,.,-11%,.,7.3µM*
CCOC(=O)N1CCC(N2Cc3cccc(C(=O)Nc4ccccc4OC)c3C2=O)CC1,23µM*,1%,-15,-29%,-2%,16µM*
Cc1ccc(S(=O)(=O)CCC(=O)NC2CCCCC2)cc1,18µM*,11%,13,?,4%,15µM*
CCCN(CC(=O)Nc1cc(Cl)cc(Cl)c1)CC(=O)Nc1ccc(F)c(F)c1F,?,?,-97*,-16%,?,23µM*
c1ccc(-c2oc3ncnc(NCCCN4CCOCC4)c3c2-c2ccccc2)cc1,?,-13%,-22,?,-11%,23µM*
COc1ccc(C2=NN(C(=O)c3cccc([N+](=O)[O-])c3)C(c3cccc([N+](=O)[O-])c3)C2)cc1 (configuration not stated),3%,-4%,-4,20%,-13%,-14%
CCCCCCn1c(SCC(=O)Nc2cc(C)on2)nc2ccccc2c1=O,?,4%,16,0%,?,10µM*
CCOc1ccc2nc(N3CCN(C(=O)c4ccc(S(=O)(=O)CC)cc4)CC3)sc2c1,18µM*,.,.,-19%,.,18µM*
O=C(c1n[nH]c2ccccc12)N1C[C@@H](CO)[C@H](c2ccccn2)C1,.,.,.,50%,.,.
C[C@@H]1CN([C@H](C)CO)C(=O)c2cccc(NC(=O)Nc3ccc(C(F)(F)F)cc3)c2O[C@H]1CN(C)S(=O)(=O)c1cccs1,8.2µM*,?,-55*,-3%,?,16µM*
O=c1c2ccccc2nc2c3ccccc3c(NCc3ccccn3)nn12,?,8%,?,0%,-5%,15µM*
C=CCNC(=S)N/N=C/c1ccc(-c2ccc(OC)cc2)o1,4.1µM*,?,-3,40µM*,?,4.6µM*
